Most compounds without a hit are left out; they make up all but 3% or so of the library.
KKLEB cytotox = reduces viability of KKLEB cystic fibrosis airway cells; KKLEB CF airway cells viability, ATPlite luminescence, overnight; stronger effect = lower value; cells stimulated with P. aeruginosa culture filtrate; activity change (cytotoxicity), % at 5 µM; 360,000 compounds, 0.36% hits;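 active = corrected activity change at or below -50% at 5 µM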
TRPM1 prom inh = MITF TRPM1 promoter inhibition in SK-MEL-5 cells; SK-MEL-5 TRPM1 promoter luciferase, 24 h; inhibition, % at 12.5 µM; 330,000 compounds, 0.83% hits; AID 488899;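 active = mean inhibition across replicates of 60% or more, whatever share of single replicates reaches that level; inconclusive = some that reach 60%, reason not given; inactive = mean inhibition across replicates below 60%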
HIF-2a inh = inhibitors of HIF-2a | 786-0 RCC cells HIF-2a reporter, luciferase luminescence, overnight | inhibition, % at 18.8 µM | 360,000 compounds, 0.72% hits | AID 624352;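 active = inhibition of the luminescence signal of 40% or more relative to plate controls, in a single-dose primary screen at 18.75 µM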
EBV LMP1 NFkB = inhibitors of Epstein-Barr LMP1-induced NF-kappaB reporter; LMP1-induced NF-kappaB luciferase reporter cells, luminescence; inhibition, % at 12.5 µM; 350,000 compounds, 0.69% hits; AID 504558; in the data active = inhibition above about 41%; inconclusive = no clear call, values can overlap the other calls;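 note: 0% = neutral control wells and 100% = reference inhibitor control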
CF NFkB block = blocks PAF-induced NF-kB reporter in cystic fibrosis cells; KKLEB NF-kB-GFP reporter, GFP fluorescence overnight; inhibition, % at 5 µM; 360,000 compounds, 0.86% hits;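 active = at least 50% inhibition at 5 µM, scaled per plate between neutral and stimulator controls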;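 note: PAF is a Pseudomonas aeruginosa culture filtrate used as stimulus; plate controls were PAF-stimulated DMSO wells for no effect and unstimulated DMSO wells for full effect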
Peg3 promoter = Peg3 promoter activity inhibition | HeLa PEG-Prom luciferase reporter, luminescence, overnight | inhibition, % at 20 µM | 360,000 compounds, 1.7% hits;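 active = inhibition of at least 50% at 20 µM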
CF NFkB conf = CF NF-kB inhibition confirmation, single concentration; shares compounds with CF NFkB block; KKLEB CF airway cells, PAF-induced NF-kB-GFP fluorescence, overnight; inhibition, % at 5 µM; 1,300 compounds, 64% hits; in the data active = inhibition above about 40%;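 note: stimulus PAF is a Pseudomonas aeruginosa filtrate and not platelet activating factor; plate controls were DMSO wells with stimulus for no effect and unstimulated DMSO wells for full effect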
Mdm2 MdmX conf = Mdm2/MdmX (human) interaction inhibition, confirmed; shares compounds with HIF-2a inh; SaOS-2 split-luciferase Mdm2/MdmX complementation, luminescence; inhibition, % at 8 µM; 740 compounds, 99% hits;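 active = mean inhibition of the luminescence signal across two replicates at or above 26 percent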
Target sequence (O15151 whole entry, looked up): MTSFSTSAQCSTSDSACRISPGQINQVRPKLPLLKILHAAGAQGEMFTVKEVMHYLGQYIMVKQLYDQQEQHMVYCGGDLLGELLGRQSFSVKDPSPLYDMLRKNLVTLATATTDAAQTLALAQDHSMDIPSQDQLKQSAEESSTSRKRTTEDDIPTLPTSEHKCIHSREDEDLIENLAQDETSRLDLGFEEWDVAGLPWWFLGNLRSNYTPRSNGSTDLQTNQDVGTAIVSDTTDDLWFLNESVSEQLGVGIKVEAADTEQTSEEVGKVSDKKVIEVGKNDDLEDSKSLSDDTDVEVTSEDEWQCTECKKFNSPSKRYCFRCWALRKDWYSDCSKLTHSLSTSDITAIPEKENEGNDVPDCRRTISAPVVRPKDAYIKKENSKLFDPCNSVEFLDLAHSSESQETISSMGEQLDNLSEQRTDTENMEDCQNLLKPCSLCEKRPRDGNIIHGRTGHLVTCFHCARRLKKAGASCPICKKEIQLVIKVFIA
Target sequence (Q00987 whole entry, looked up): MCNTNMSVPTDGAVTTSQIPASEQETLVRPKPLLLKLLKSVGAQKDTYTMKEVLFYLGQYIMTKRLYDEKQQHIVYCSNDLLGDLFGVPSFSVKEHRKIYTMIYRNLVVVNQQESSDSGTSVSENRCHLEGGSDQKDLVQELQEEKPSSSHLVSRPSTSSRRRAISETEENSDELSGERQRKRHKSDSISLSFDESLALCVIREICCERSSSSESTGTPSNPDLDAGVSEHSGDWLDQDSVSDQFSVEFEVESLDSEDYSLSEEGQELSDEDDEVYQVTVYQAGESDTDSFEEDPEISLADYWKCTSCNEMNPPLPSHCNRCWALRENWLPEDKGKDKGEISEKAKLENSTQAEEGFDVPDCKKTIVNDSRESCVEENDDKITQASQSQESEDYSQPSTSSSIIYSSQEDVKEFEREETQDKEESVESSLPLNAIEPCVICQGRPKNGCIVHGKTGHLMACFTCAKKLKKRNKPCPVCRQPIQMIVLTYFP
HIF-2a conf = HIF-2a inhibition, single concentration confirmation; shares compounds with HIF-2a inh; 786-0 RCC cells, HIF-2a luciferase reporter luminescence, overnight; inhibition, % at 18.8 µM; 1,800 compounds, 56% hits; AID 651580;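 active = mean inhibition across four replicates of at least 40 percent at the single tested concentration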
HIF-1a cs = counter-screen for HIF-2a inhibitors: HIF-1a inhibition in MiaPaCa-2 cells; shares compounds with HIF-2a inh; MiaPaCa-2 HIF-1a luciferase reporter, desferoxamine, overnight; inhibition, % at 18.8 µM; 1,800 compounds, 72% hits; AID 651589;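 active = mean inhibition of the reporter signal across four replicates at the single tested dose of 50% or more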
* hit, by the source's call; ? = inconclusive; / = no result given.

SMILES	KKLEB cytotox	TRPM1 prom inh	HIF-2a inh	EBV LMP1 NFkB	CF NFkB block	Peg3 promoter	CF NFkB conf	HIF-2a conf	HIF-1a cs	others
C=C1C(=O)OC2CC1C(O)CC(C)=CCCC(C)=CC(O)CC2C (configuration not stated)	-40	95*	94*	-3	81*	98*	97*	98*	107*
O=C(NCc1ccccc1)c1cc(C2CCCCN2C(=O)c2cccs2)on1 (configuration not stated)	9	/	-4	/	-12	17	/	/	/
COc1cc(/C=C/C(=O)c2ccc(O)cc2)ccc1OCC#N	-17	22	51*	-1	65*	97*	-5	-13	100*
O=C(CSc1ccccn1)Nc1nonc1[N+](=O)[O-]	-15	86*	47*	-1	88*	104*	1	23	-34
COc1cccc(/C=N/Nc2nc(Nc3ccccc3)nc(-n3nc(C)cc3C)n2)c1O	-12	29	-94	-8	-20	32	/	/	/
c1ccc(-c2nnc(-c3ccccn3)nn2)nc1	-7	-29	-160	-1	11	-122	/	/	/
Cc1ccc2[nH]cc(C(=O)CCl)c2c1	-19	48	16	-7	60*	108*	86*	/	/	Mdm2 MdmX conf=103*
CC(C)CNC(=O)c1coc(=O)c(Br)c1	-12	1	70*	25	74*	74*	95*	-12	52*
CCCCCCN1C[C@@H](n2cc(C3CC3)nn2)[C@H](O)C[C@@H]1c1ccccc1	9	/	-42	3	-7	-12	/	/	/
O=C1C=CC2C3C(=O)N(c4ccccc4)C(=O)C3C1N2Cc1ccccc1 (configuration not stated)	-17	96*	86*	23	80*	102*	-178	98*	104*
CCOC(=O)C1(NC(=O)C2(N3C(=O)c4ccccc4C3=O)CCCC2)CCCC1	5	4	-77	7	2	3	/	/	/
O=C(Nc1cccc(Cl)c1)c1cccc(Oc2ccc([N+](=O)[O-])cc2Cl)c1	-2	12	-40	5	23	34	/	/	/
Cc1ccc(-c2nn(-c3ccccc3)cc2C(=O)Nc2cccc(S(=O)(=O)NC3=NCCC3)c2)cc1	-3	/	-116	-8	21	-13	/	/	/
O=[N+]([O-])c1cc(CN2CCCC2)c2cccnc2c1O	-28	11	12	1	26	20	/	/	/
CN1CCC(OC(=O)c2cc3cc(Cl)cc(Cl)c3oc2=O)CC1	6	-3	25	22	54*	40	82*	/	/
Cc1cc(Sc2nnc(N)s2)c2ccccc2n1	-27	48	41*	71*	89*	7	-7	32	1
COc1ccc(OC)c(-c2nnc3n2N=C(c2ccc(OC)c(OC4CCCC4)c2)CS3)c1	-21	78*	25	48*	66*	13	71*	/	/
Cc1ccc2nsnc2c1NC(=O)CCl	3	-3	7	0	-12	5	/	/	/
CCCCCCCC(=O)Nc1cc(C(=O)NCCC)ccc1N1CCC2(CC1)CC(c1ccccc1)=NO2	-12	15	15	8	0	-6	/	/	/
COC(=O)C1=C(C(=O)OC)[C@@H]2N(Cc3ccccc3)c3ccccc3[C@@]23C[C@@H](C(=O)OC)N(C(=O)c2ccc(Br)cc2)C3=N1	-24	-4	2	1	69*	84*	78*	/	/	Mdm2 MdmX conf=98*
CCCCN(c1ccccc1)c1ncnc(N)c1[N+](=O)[O-]	-15	-20	15	46*	76*	12	93*	/	/	Mdm2 MdmX conf=86*
CCc1ccc(Nc2n[n+](-c3ccccc3)c(-c3c(Cl)cccc3Cl)s2)cc1	-42	56	-57	44*	52*	97*	88*	/	/	Mdm2 MdmX conf=101*
S=C1SC2(CCCCCC2)NC2=C1CCCCC2	0	/	4	7	-10	-1	/	/	/
O=C(CN1C(=O)CCC1=O)Nc1nc(-c2ccccn2)cs1	-5	4	10	-1	-30	5	/	/	/
O=S(=O)(NCc1ccccc1)c1ccc(Cl)cc1	6	-8	10	-6	3	-2	/	/	/
SMILES	KKLEB cytotox	TRPM1 prom inh	HIF-2a inh	EBV LMP1 NFkB	CF NFkB block	Peg3 promoter	CF NFkB conf	HIF-2a conf	HIF-1a cs	others
CCOC(=O)c1nc(S(C)(=O)=O)ncc1Cl	-4	29	46*	-15	69*	105*	-14	-3	6
CCc1ccc(NC(=S)NC2CCN(Cc3ccccc3)CC2)cc1	4	-4	-12	5	-5	12	/	/	/
CC(=C/c1ccccc1)/C=N/n1c(-c2ccncc2)n[nH]c1=S	-4	-30	16	56*	76*	-1	78*	/	/	Mdm2 MdmX conf=89*
Cn1nnnc1Sc1ncnc2scc(-c3ccccc3Cl)c12	-24	44	65*	14	56*	106*	24	32	91*
CCOc1ccccc1N1CCN(Cc2cccc(OC)c2O)CC1	2	-2	-6	2	1	14	/	/	/
CC1(Cc2cccc(C(F)(F)F)c2)C(=O)Nc2ccc(-c3ccc(F)c(Cl)c3)cc21 (configuration not stated)	-12	/	10	/	21	37	/	/	/
C=C1C(=O)O[C@@H]2[C@H]1[C@@H](OC(=O)/C(C)=C/C)C/C(C)=C\C(=O)/C=C(\C)[C@@H]2O	-4	96*	95*	67*	86*	111*	-11	73*	102*	Mdm2 MdmX conf=103*
CS(=O)(=O)c1ncc(Cl)c(C(=O)Nc2ccc(OC(F)F)cc2)n1	-37	73*	92*	?	90*	102*	88*	98*	100*	Mdm2 MdmX conf=103*
C=CCN(c1ccccc1OC)S(=O)(=O)c1cccc(C(=O)NCC(c2ccc(OC)cc2)N2CCCC2)c1 (configuration not stated)	-2	8	0	-10	13	6	/	/	/
O=C(NCc1ccc(F)cc1)c1cc(C2CCCN(C(=O)c3cccs3)C2)on1 (configuration not stated)	-13	/	4	/	31	2	/	/	/
